# Screening results deposited in PubChem BioAssay by National Center for Advancing Translational Sciences (NCATS).
# An excerpt weighted towards active compounds, which were near 11% of everything screened.
# HPGD block: qHTS Assay for Inhibitors of HPGD (15-Hydroxyprostaglandin Dehydrogenase) | 15-hydroxyprostaglandin dehydrogenase [NAD(+)] (Homo sapiens), P15428 | purified HPGD, NADH fluorescence kinetic, PGE2 substrate | AID 894, 2007 | hit rate 4.3% among 150,000 | Potency, µM, inactives show at the top dose activity change, negative = inhibition, usual class: inhibitors; note: potency is the fitted concentration of half-maximal effect
# Target sequence (P15428 whole entry, looked up): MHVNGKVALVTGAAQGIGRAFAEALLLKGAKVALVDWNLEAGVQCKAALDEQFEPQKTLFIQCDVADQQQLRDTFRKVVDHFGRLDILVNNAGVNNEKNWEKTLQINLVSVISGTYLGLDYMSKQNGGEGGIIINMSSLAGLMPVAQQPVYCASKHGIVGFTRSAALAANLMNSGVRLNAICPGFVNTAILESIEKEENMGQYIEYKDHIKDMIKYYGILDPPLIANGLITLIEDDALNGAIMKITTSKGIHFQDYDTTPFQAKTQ
#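 NADH formation kinetics: reaction with 30 uM PGE2 and 1 mM NAD+ (final), 20 nM enzyme, Tris-HCl pH 8 with Tween 20, after 15 min compound preincubation at room temperature. Fluorescence change, last versus first of five reads.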
# 12-hLO inh: qHTS Assay for Inhibitors of 12-hLO (12-human lipoxygenase); hit rate 0.12% among 150,000; Potency, µM (titrated, usually from 57.1 µM), for the others: top-dose activity change, negative = inhibition, hits mostly inhibitors; purified 12-hLO, xylenol orange hydroperoxide absorbance; Polyunsaturated fatty acid lipoxygenase ALOX12 (Homo sapiens), P18054; active = well fitted curve in the direction sought with a large enough effect; inconclusive = small, poorly fitted or top-dose-only effect, or another doubt; inactive = no such curve, though single readings can be large; an effect the other way counts as inactive or inconclusive; note: potency is the fitted concentration of half-maximal effect; nearly all actives have a fitted effect of over 55% in size
#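 Hydroperoxide formation by human 12-lipoxygenase from 40 uM arachidonic acid was followed colorimetrically via ferric-xylenol orange complex, using the 573/405 nm absorbance ratio. Enzyme concentration was 150 nM, with 30 min reaction at room temperature.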
# ALDH1A1 block: qHTS Assay for Inhibitors of Aldehyde Dehydrogenase 1 (ALDH1A1) | Aldehyde dehydrogenase 1A1 (Homo sapiens), P00352 | Purified ALDH1A1, NADH fluorescence, propionaldehyde substrate | Potency, µM (highest dose often 75.3 µM), without a hit: at the highest dose activity, negative = inhibition, most hits filed as inhibitors | hit rate 7.3% among 220,000 | AID 1030, 2008;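 note: potency is the fitted concentration of half-maximal effect; plate controls were no enzyme wells and a reference inhibitor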
# IMPase Li inh: qHTS Assay for Identifying the Cell-Membrane Permeable IMPase Inhibitors: Potentiation with Lithium. CHO-M1 cells, IP1 TR-FRET (IP-One), carbachol + lithium. Potency, µM (titrated, usually from 59.4 µM), without a hit: top-dose activity, negative = IMPase inhibition, most hits filed as inhibitors. hit rate 0.35% among 210,000; active = well fitted curve in the direction sought with a large enough effect; inconclusive = small, poorly fitted or top-dose-only effect, or another doubt; inactive = no such curve, though single readings can be large; an effect the other way counts as inactive or inconclusive;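 note: IP1 builds up when IMPase is blocked and the TR-FRET signal falls; potency is the fitted concentration of half-maximal effect; plate controls were basal vehicle for no effect and high inhibitor control for full effect; nearly all actives have a fitted effect of over 50% in size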
#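 Readout is a homogeneous TR-FRET IP1 immunoassay (Ex 320, Em 665 and 620), where raised cytosolic IP1 lowers signal. Cells were CHO-M1 treated 30 min at 37C with test compounds plus a little lithium; AC50 values came from Hill-equation fitting.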
# IMPase cell inh: qHTS Assay for Identifying the Cell-Membrane Permeable IMPase Inhibitors | inhibition (IP1 accumulation), % at 46.1 µM | CHO-M1 cells, IP1 accumulation, HTRF TR-FRET ratio | AID 901, 2007 | Inositol monophosphatase 1 (Rattus norvegicus), P97697 | 120,000 tested, under 10 active; active = well fitted curve in the direction sought with a large enough effect in the signal ratio, not every such curve was filed as active; inconclusive = small, poorly fitted or top-dose-only effect, or a change in a side signal; inactive = no such curve, though single readings can be large or run the other way; the % refers to the signal ratio;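 note: cells stimulated with carbachol in lithium chloride buffer; plate controls were DMSO basal wells for no effect and reference inhibitor wells for full effect; higher means more IMPase inhibition seen as more IP1 and lower FRET ratio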
# Target sequence (P97697 whole entry, looked up): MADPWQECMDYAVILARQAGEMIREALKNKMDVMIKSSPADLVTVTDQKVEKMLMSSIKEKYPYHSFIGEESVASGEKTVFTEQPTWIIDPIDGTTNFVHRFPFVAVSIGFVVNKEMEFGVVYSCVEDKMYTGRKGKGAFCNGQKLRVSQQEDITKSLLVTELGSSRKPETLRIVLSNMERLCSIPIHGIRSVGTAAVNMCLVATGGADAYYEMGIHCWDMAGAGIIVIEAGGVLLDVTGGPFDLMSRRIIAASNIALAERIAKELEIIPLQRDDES
#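 Seeded CHO-M1 cells were dosed with compound at up to 46 uM, stimulated with carbachol for 30 min, then lysed in IP-One detection reagents. Higher IP1 lowers the TR-FRET signal.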
# PNC inhibitor: High Content Assay for Compounds that inhibit the Assembly of the Perinucleolar Compartment. PC3M PTB-GFP, PNC prevalence imaging, 16 h; hits give low values. activity change (PNC), negative = inhibition, % at 10 µM. hit rate 3.1% among 140,000. AID 2417, 2010;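 active = readout at or below -70, meaning at least 70% loss of cells showing the perinucleolar compartment, a nuclear body marking cancer cells; inconclusive = readout between -30 and a set limit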;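 note: plate controls were DMSO wells for no effect and camptothecin positive control wells for full effect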
#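 PC3M cells stably expressing PTB-GFP, 750–1000 cells/well, treated 16 h at 37 °C with compound (23 nl of library stock), in duplicate. After paraformaldehyde fixation and Hoechst stain, imaged at 20x; PNC prevalence scored by image analysis.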
# * = called active by the depositor; ? = inconclusive; / = no result given; [ ] = dose if it differs, or a comment. Unless noted, calls come from the whole dose curve; as a rule, active = well fitted inhibition curve with a large enough effect (not every such curve was filed as active); inconclusive = small, poorly fitted or top-dose-only effect, or another doubt; inactive = no such curve, though single readings can be large or run the other way. Unless noted, % is set by controls: 0 for no effect and ±100 for the full control effect.
SMILES,HPGD block,12-hLO inh,ALDH1A1 block,IMPase Li inh,IMPase cell inh,PNC inhibitor
CC(/C=N/NC(=O)c1cc(-c2ccncc2)nc2ccccc12)=C\c1ccco1,-21.1%,-1.9%,?,12.8%[38.3 µM],0.1,-87.1*
O=C(Nc1ccccc1C(=O)N1CCCC1)c1ccccc1,-1.0%,7.5%,5.5%,8.9%,4.7,-118.9*
Cc1ccc(N2C(=O)CC(Sc3cccs3)C2=O)cc1 (centres undefined),/,/,2.24µM*,/,/,/
Cc1ccccc1Nc1c(-c2ccc(N3CCOCC3)cc2)nc2ccc(Cl)cn12,/,/,/,/,-7.3,/
Cc1ccc(C2=NN(Cc3nnc(-c4ccccc4)o3)C(=O)SC2)cc1,11.2µM*,-1.2%,-7.8%,7.3%,/,7.6
NC1=NC(=O)C(CC(=O)NCc2ccccc2)S1 (centres undefined),/,/,?,-3.1%,/,/
COC(=O)c1nc2n(n1)C(c1cccc(Cl)c1)C1=C(CC(C)(C)CC1=O)N2 (centres undefined),-29.8%,-3.7%,5.8%,-5.9%[38.3 µM],6.3,44.4
CCN=C(Nc1ccc2c(c1)OCO2)SC1CC(=O)N(c2ccc(OC)cc2)C1=O (centres undefined),1.1%,1.0%,?,9.0%,4.6,8.4
CCCn1c(-c2ccc(F)cc2)nc2c(NCCN(CC)CC)nc(C)nc21,?,2.1%,?,-0.1%,/,/
CCOc1ccc(N2C(=O)CC(SCC(=O)O)C2=O)cc1 (centres undefined),/,/,?,1.3%,/,/
COc1ccc(C(=O)NC(=S)Nc2cccnc2)cc1[N+](=O)[O-],/,/,22.4µM*,3.8%,/,/
CCOc1cccc(C(=O)Nc2cccc(C(C)=O)c2)c1,-9.3%,-0.2%,5.8%,-4.6%,/,45.2
CO[C@@H]1COC(=O)[C@H](C)NC(=O)[C@@H](C)COC(=O)[C@H](C)NC(=O)C/C=C\[C@H]1C,/,/,8.4%[13.5 µM],/,/,/
O=C(CN1CCC(NC(=O)c2ccco2)CC1)Nc1cccc2ccccc12,-6.7%,2.8%,11.5%,4.0%,-5.7,-100.0*
CC(C)(C)SCCNC(=O)c1ccccc1,-17.1%,-2.8%,-2.4%,34.1%[38.3 µM],1.4,-17.7
Oc1ccc(N2CCN(C(c3ccccn3)c3nnnn3C3CCCC3)CC2)cc1 (centres undefined),-27.5%,-8.9%,25.1µM*,7.6%,5.4,338.0
CC(c1ccccc1)C1CC(=O)N(Cc2ccco2)C1=O (centres undefined),-12.8%,-3.4%,8.91µM*,14.4%[38.3 µM],17.8,?
COc1cccc([C@@H]2Oc3ccc(Br)cc3C(=O)[C@H]2OC(=O)Nc2ccc(OC(F)F)cc2)c1,-16.8%,/,10.1%,21.3%,/,/
N#Cc1cc2c([nH]c1=S)CCCC2,14.1µM*,-29.2%,8.91µM*,-20.3%,/,17.6
CCn1nc(CC(=O)Nc2nnc(CC(=O)N3CCCCC3)s2)c2ccccc2c1=O,22.4µM*,-2.3%,-6.5%,-14.6%[38.3 µM],3.4,-27.7
CCOC(=O)c1c(-c2ccccc2)nc2ccc(Cl)cn12,-1.4%,4.6%,-2.9%,-20.2%[38.3 µM],-0.6,-19.5
CCOc1ccc(C(=O)NCC(C)C)cc1,17.8µM*,-2.6%,10.6%,-4.4%[38.3 µM],-13.3,7.3
CCSc1nnc(NC(=O)c2ccc(S(=O)(=O)N(C)C)cc2)s1,/,/,-12.5%,0.2%,/,/
CC(=O)O[C@]1(C(C)=O)CC[C@@H]2[C@@H]3C=C(Cl)C4=CC(=O)[C@H]5C[C@@H]5[C@]4(C)[C@H]3CC[C@]21C,0.3%,0.1%[25.6 µM],4.9%[20.9 µM],-3.0%,?,/
CCS(=O)(=O)CCn1c([N+](=O)[O-])cnc1C,-11.8%,-4.2%,-0.4%,1.0%,0.9[20.6 µM],4.5
CCc1cc2c(NC(C(=O)O)C(C)C)ncnc2s1 (centres undefined),-5.7%,0.3%,15.8µM*,-0.3%[38.3 µM],-6.3,9.8
COc1ccc(CNC(=O)c2cccc(N(C)C)c2)cc1,-8.3%,2.5%,?,0.5%[38.3 µM],1.1,-83.2*
Cc1cc(O)c(C2=Nc3ccccc3SC(c3ccc(Cl)cc3)C2)c(=O)o1 (centres undefined),-3.6%,2.8%,2.7%,6.3%,/,-26.0
